The text below walks through data of PubChem BioAssay (Tox21).

SMILES strings stand for the structures. Values without a mark were called inactive. Records with an inconclusive call do not appear. Activity calls are given as the source filed them. Unless noted, calls follow the shape of the dose curve; as a rule, active = well fitted curve in the direction sought with a large enough effect in the repeat runs; inconclusive = weak or mixed curves; inactive = no such curve, though single readings can be large; an effect the other way counts as inactive or inconclusive.

Assay [1] is described as follows: qHTS assay to identify small molecule agonists of the estrogen receptor alpha (ER-alpha) signaling pathway in the presence of an antagonist - cell viability counter screen (AID 1259386).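 Also: series mostly up to about 92 µM; cells exposed to compounds for 22 h at 37 °C before the viability read; nearly all actives have a fitted effect of over 30% in size.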 A digest of the protocol:
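The test measures whether compounds kill ER-alpha reporter cells (VM7Luc4E2) under antagonist co-treatment (ICI-182,780, 10.0nM). Fluorescence from CellTiter-Fluor is read after a 22hr exposure.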

Assay [2] has as its target Progesterone receptor (Homo sapiens) (UniProt P06401). Briefly: qHTS assay to identify small molecule agonists of the progesterone receptor (PR) signaling pathway (AID 1346784; calls by dose curve; also: nearly all actives have a fitted effect of over 30% in size). A digest of the protocol:
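HEK 293T PR-UAS-bla reporter cells, 2% charcoal-stripped FBS; 6 hr settle at 37C/5% CO2, compound (DMSO) 16 hr, LiveBLAzer B/G FRET substrate 2 hr RT, fluorescence intensity read.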
For orientation: qHTS replaces the single test concentration by a dilution series.

For assay [3] the target is unchanged. The assay is described as follows: qHTS assay to identify small molecule antagonists of the progesterone receptor (PR) signaling pathway (AID 1346795; active = well fitted inhibition curve with a large enough effect in the signal ratio in the repeat runs, not every such curve was filed as active; the % refers to the signal ratio). The procedure, abridged:
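Beta-lactamase reporter, HEK293T PR-UAS-bla line; 2% charcoal-stripped FBS; 6 hr pre-incubation, 37C/5% CO2. Compound + R5020 1 nM final, 16 hr. LiveBLAzer B/G FRET substrate, 2 hr RT; fluorescence intensity read.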

The nature of assay [4]: qHTS assay to identify small molecule antagonists of the TGF-beta/Smad signaling pathway - cell viability counter screen (AID 1346824). Also: nearly all actives have a fitted effect of over 50% in size. A digest of the protocol: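 SBE-bla HEK 293T cells, incubated overnight, then compound plus 0.25 ng/mL TGF-beta1 (stock added) for 5 hr at 37 C. Viability was read in the same wells by CellTiter-Glo luminescence after 30 min at room temperature.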

The nature of assay [5]: qHTS assay to identify small molecule agonists of the TGF-beta/Smad signaling pathway - cell viability counter screen (AID 1346829). Also: top concentration of the series differs between compounds; nearly all actives have a fitted effect of over 45% in size. A digest of the protocol: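 In parallel with the Smad reporter read, viability of HEK 293T cells stably carrying SBE-bla is quantified by ATP luminescence following 5 hr compound treatment.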
Assay [6] is described as follows: qHTS assay to identify small molecule agonists of the TGF-beta/Smad signaling pathway (AID 1346859; active = well fitted activation curve with a large enough effect in the signal ratio in the repeat runs, not every such curve was filed as active; the % refers to the signal ratio; also: series mostly up to about 77 µM). The procedure, abridged:
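Read-out: fluorescence at 460 and 530 nm (405 nm excitation) after a 2 hr room-temperature incubation with beta-lactamase FRET substrate. SBE-bla HEK 293T cells had been treated with test compounds for 5 hr at 37 C.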

The target of assay [7] is Thyrotropin-releasing hormone receptor (Homo sapiens) (UniProt P34981). The assay is described as follows: qHTS assay to identify small molecule antagonists of the thyrotropin-releasing hormone receptor (TRHR) signaling pathway (AID 1346877; active = well fitted inhibition curve with a large enough effect in the repeat runs, not every such curve was filed as active; also: series mostly up to about 51 µM). The procedure, abridged:
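Overnight-plated (18 h, 37 °C) HEK293 cells expressing TRHR were dye-loaded 2 h, treated with compound, then stimulated with TRH at 1 nM final. Fluorescence intensity was captured every second for 3 min.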

Assay [8] shares this target. The assay is described as follows: qHTS assay to identify small molecule agonists of the thyrotropin-releasing hormone receptor (TRHR) signaling pathway (AID 1346891; calls by dose curve;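 also: HEK293 cells expressing TRHR with calcium dye readout; series mostly up to about 58 µM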). A digest of the protocol: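 HEK293/TRHR cells, 1500 per well, 18 h 37 °C; Ca dye 2 h 37 °C; pin-tool compound addition (agonist mode); kinetic fluorescence 3 min, 1 s reads; 15 concentrations, triplicate.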

The nature of assay [9]: Human pregnane X receptor (PXR) small molecule agonists, qHTS cell viability counter screen (AID 1346977). Also: nearly all actives have a fitted effect of over 50% in size. A digest of the protocol:
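Fluorescence read-out (CellTiter-Fluor) of viability in PXR-Luc HepG2 cells, multiplexed with the luciferase agonist read. Compounds in DMSO added after 5hr plating; 24hr total exposure at 37C, 5% CO2.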

Assay [10] in a line: Caspase-3/7 induction in HepG2 cells by small molecules, qHTS assay (AID 1346978). Also: nearly all actives have a fitted effect of over 15% in size. A digest of the protocol: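 Wild-type HepG2 cells, 2,000/well, settled 5 hr at 37 C and 5% CO2, then compound-treated for 17 hr; caspase-3/7 activity read by luminescent Caspase-Glo 3/7 after 30 min at room temperature.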
The nature of assay [11]: Caspase-3/7 induction in CHO-K1 cells by small molecules, qHTS cell viability counter screen (AID 1346979). Also: nearly all actives have a fitted effect of over 35% in size. The procedure, abridged:
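CHO-K1 wt, 1,500 cells/well; 5hr pre-incubation 37C/5% CO2; compound pin transfer (DMSO); 16hr exposure; CellTiter-Fluor added, 1hr, fluorescence read.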

Assay [12] in a line: Caspase-3/7 induction in CHO-K1 cells by small molecules, qHTS assay (AID 1346980). Also: nearly all actives have a fitted effect of over 15% in size. The procedure, abridged: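 Wild-type CHO-K1 cells exposed to compounds for 17hr at 37 C, 5% CO2. Caspase-3/7 activity then measured by Caspase-Glo 3/7 luminescence after 30min at room temperature.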
Assay [13] can be described thus: Caspase-3/7 induction in HepG2 cells by small molecules, qHTS cell viability counter screen (AID 1346981). Also: series mostly up to about 92 µM; nearly all actives have a fitted effect of over 30% in size. A digest of the protocol: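 Treatment of HepG2 cells with DMSO-delivered compounds ran 16 hr at 37 C following a 5-hr pre-incubation of 2,000 cells/well. CellTiter-Fluor fluorescence, read after 1 hr, served as the viability measure in a qHTS format.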
Assay [14] has as its target Nuclear receptor subfamily 1 group I member 2 (Homo sapiens) (UniProt O75469). Briefly: Human pregnane X receptor (PXR) small molecule agonists, qHTS assay (AID 1346982). Also: nearly all actives have a fitted effect of over 35% in size. Also: potency is read from the fitted curve at half-maximal effect. A digest of the protocol:
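Stable HepG2 line reporting PXR-mediated CYP3A4 expression via luciferase. Treatment: 24 hr with compounds in DMSO at 37 C. Detection: ONE-Glo luminescence.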

Assay [15] can be described thus: qHTS assay to identify small molecule antagonists of the progesterone receptor (PR) signaling pathway - cell viability counter screen (AID 1346798). Also: series mostly up to about 92 µM; nearly all actives have a fitted effect of over 50% in size. A digest of the protocol: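 Luminescence readout (CellTiter-Glo, 30 min, RT) of viability in PR-UAS-bla HEK293T cells exposed to compound and R5020 agonist for 16 hr at 37C, 5% CO2; run in the same wells as the beta-lactamase reporter read.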

The nature of assay [16]: qHTS assay to identify small molecule agonists of the progesterone receptor (PR) signaling pathway - cell viability counter screen (AID 1346799; calls by dose curve; also: nearly all actives have a fitted effect of over 45% in size). The procedure, abridged: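 HEK293T PR-UAS-bla, 3,000 cells/well, 2% charcoal-stripped FBS; 6 h settle, compound 16 h at 37C/5% CO2; LiveBLAzer 2 h RT, then CellTiter-Glo 30 min RT, luminescence read.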
The target in assay [17] is Nuclear receptor subfamily 1 group I member 2 (Rattus norvegicus) (UniProt Q9R1A7). Briefly: Rat pregnane X receptor (rPXR) activation by small molecules, qHTS assay (AID 1346983). Also: nearly all actives have a fitted effect of over 20% in size. As to conditions: rPXR luciferase reporter cells, One-Glo luminescence, 24 h; max activation: stronger effect = higher value. The procedure, abridged: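 Cell-based rPXR activation assay: rPXR cells, 2,000 per well, rested 5hr at 37 C, then exposed to compounds in DMSO for 24 hr at 37 C. Luciferase activity read by One-Glo luminescence after 30 min at room temperature.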
Nuclear receptor subfamily 1 group I member 2 (Rattus norvegicus), sequence (Q9R1A7 whole entry, looked up): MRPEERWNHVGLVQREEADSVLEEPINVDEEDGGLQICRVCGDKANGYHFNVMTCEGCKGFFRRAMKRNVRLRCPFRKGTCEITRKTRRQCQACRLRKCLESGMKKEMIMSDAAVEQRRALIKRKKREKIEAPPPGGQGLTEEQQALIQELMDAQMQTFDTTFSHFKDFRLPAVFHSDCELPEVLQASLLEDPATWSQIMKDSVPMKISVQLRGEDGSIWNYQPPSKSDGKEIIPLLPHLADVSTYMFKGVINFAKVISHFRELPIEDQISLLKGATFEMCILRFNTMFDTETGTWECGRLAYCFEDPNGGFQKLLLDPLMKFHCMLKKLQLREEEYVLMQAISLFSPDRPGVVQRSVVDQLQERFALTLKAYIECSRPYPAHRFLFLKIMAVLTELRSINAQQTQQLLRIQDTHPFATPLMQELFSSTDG

Assay [18] has as its target Nuclear receptor subfamily 1 group I member 2 (Homo sapiens) (UniProt O75469). Briefly: CYP3A4 induction through human pregnane X receptor (PXR) by small molecules, qHTS assay (AID 1346984). Also: nearly all actives have a fitted effect of over 40% in size. A digest of the protocol:
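After 24 h at 37C with compound, DPX-2 cells (HepG2, co-transfected PXR response element and CYP3A4 promoter-luciferase) got 3uM final P450-Glo Luciferin-IPA for 3 h; One-Glo luminescence followed.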
% is scaled to controls: 0 for no effect and ±100 for the full control effect.

Progesterone receptor (Homo sapiens), sequence (P06401 whole entry, looked up): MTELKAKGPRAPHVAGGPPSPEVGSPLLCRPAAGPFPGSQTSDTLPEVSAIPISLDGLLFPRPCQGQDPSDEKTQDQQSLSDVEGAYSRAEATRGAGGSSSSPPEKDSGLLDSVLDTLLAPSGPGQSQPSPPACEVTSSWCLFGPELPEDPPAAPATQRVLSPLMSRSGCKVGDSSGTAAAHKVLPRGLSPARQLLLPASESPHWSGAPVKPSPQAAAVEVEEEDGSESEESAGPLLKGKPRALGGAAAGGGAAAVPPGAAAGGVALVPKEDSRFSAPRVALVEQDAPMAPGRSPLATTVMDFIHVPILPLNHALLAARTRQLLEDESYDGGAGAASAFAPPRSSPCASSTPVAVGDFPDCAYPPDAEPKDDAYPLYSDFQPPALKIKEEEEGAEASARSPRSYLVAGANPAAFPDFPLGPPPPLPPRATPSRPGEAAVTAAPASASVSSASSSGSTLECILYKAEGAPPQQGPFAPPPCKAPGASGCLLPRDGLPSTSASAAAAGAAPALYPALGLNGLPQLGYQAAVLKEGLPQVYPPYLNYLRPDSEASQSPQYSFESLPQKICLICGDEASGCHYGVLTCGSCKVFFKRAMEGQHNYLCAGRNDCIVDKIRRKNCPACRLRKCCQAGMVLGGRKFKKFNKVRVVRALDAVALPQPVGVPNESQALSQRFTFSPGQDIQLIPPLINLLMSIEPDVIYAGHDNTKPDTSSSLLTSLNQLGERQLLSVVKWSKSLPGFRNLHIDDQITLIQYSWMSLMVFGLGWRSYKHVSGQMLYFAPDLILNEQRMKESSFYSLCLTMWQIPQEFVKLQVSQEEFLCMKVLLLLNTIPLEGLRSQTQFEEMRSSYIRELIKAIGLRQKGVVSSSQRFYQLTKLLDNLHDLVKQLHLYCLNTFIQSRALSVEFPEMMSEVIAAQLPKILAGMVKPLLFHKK
Thyrotropin-releasing hormone receptor (Homo sapiens), sequence (P34981 whole entry, looked up): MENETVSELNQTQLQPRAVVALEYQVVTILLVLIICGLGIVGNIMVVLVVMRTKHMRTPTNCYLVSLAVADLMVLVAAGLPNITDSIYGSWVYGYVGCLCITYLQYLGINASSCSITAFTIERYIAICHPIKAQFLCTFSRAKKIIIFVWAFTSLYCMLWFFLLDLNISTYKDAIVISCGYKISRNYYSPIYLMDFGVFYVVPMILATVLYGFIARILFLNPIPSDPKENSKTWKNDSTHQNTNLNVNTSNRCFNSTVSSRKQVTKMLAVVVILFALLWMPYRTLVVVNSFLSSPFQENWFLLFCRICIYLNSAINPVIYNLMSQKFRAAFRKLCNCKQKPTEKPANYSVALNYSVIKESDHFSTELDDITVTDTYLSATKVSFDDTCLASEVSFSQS
Nuclear receptor subfamily 1 group I member 2 (Homo sapiens), sequence (O75469 whole entry, looked up): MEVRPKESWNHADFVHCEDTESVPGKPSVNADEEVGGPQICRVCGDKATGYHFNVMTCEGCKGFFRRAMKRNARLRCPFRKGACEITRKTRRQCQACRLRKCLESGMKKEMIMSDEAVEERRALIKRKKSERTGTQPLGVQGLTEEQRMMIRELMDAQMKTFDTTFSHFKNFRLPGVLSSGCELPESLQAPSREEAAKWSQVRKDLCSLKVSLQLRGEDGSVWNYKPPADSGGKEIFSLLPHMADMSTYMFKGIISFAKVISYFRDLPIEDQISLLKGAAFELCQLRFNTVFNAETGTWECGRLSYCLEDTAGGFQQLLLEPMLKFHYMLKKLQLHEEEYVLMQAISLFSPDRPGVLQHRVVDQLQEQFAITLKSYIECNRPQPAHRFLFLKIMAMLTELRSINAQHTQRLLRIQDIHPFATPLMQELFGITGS

As for `O=C(O)/C=C/c1ccc(/C=C/C(=O)O)cc1`, the outcome in assay [1], in assay [4], in assay [5], in [6], in assay [7] and in assay [8] was inactive. Also, the outcome in [10], in assay [12] and in [13] was inactive. The Potency entry in [2], in [3], in assay [9], in [11] and in assay [14] was “inactive” throughout.
On to `Cc1ccccc1C(=O)O`, for which the outcome in assay [1], in assay [5], in assay [6], in assay [10], in assay [12] and in [13] was inactive. For the same compound, the Potency result in assay [2], in [3], in [15], in assay [16] and in [9] was “inactive” in each case. Moreover, the Potency in assay [14] was 30.1 µM (active).
As to `C1=C\CC/C=C\CC/C=C\CC/1`, the result in assay [1], in assay [5], in [6], in [10], in assay [12] and in assay [13] was inactive. The Potency result in assay [2], in assay [3], in [15], in assay [16], in [9] and in assay [11] was “inactive” throughout. For the same compound, in assay [14], the Potency result was “inactive”.
Take `CC/C=C\CCCCO`: the result in assay [1], in assay [4], in assay [5], in assay [6], in [7] and in assay [8] was inactive. In addition, the call in [10], in assay [12] and in assay [13] was inactive. The Potency entry in [2], in assay [15], in assay [16], in assay [9], in assay [11] and in [14] was “inactive” in each case.
For the compound `O=C(CCOCCOCCOCCOCCC(=O)Nc1c(I)cc(I)c(C(=O)O)c1I)Nc1c(I)cc(I)c(C(=O)O)c1I`, the outcome in [1], in [4], in assay [5], in assay [6], in assay [10] and in assay [12] was inactive. For the same compound, the compound was classed as inactive in assay [13]. In addition, the Potency entry in assay [2], in assay [3], in [9], in [11] and in [14] was “inactive” throughout.
In the case of `Cc1nc(-c2ccc(OCC(C)C)c(C#N)c2)sc1C(=O)O`, the result in assay [1], in assay [4], in assay [5], in [10], in assay [12] and in [13] was inactive. Moreover, the Potency result in [2], in assay [15], in assay [16], in assay [9] and in assay [11] was “inactive” each time. In [14], the Potency was 0.106 µM (active).
As to `[O-][N+](=Nc1ccccc1)c1ccccc1`, the outcome in assay [1], in assay [5], in assay [6], in assay [7], in [8] and in [10] was inactive. Also, the compound was classed as inactive in assay [12] and in assay [13]. Further, the Potency result in assay [2], in [3], in assay [16], in assay [9] and in assay [18] was “inactive” in each case. In [14], the Potency is 21.7 µM (active). Also, the max activation in [17] was 13.9%.
On to `Cc1cc(C)c(NC(=O)CN(CC(=O)O)CC(=O)O)c(C)c1Br`, for which the outcome in assay [1], in assay [5], in assay [6], in [10], in assay [12] and in [13] was inactive. The Potency result in assay [2], in assay [3], in [16], in assay [9], in [11] and in assay [14] was “inactive” throughout. For the same compound, the Potency entry in [18] was “inactive”. In [17], the max activation was -1.5%.
With `Cc1nccn1CC1CCc2c(c3ccccc3n2C)C1=O` (configuration not stated), the outcome in assay [1], in assay [4], in assay [5], in assay [6], in [7] and in assay [8] was inactive. Moreover, the call in [10], in [12] and in assay [13] was inactive. The Potency result in assay [2], in assay [3], in [16], in assay [9], in assay [11] and in assay [14] was “inactive” in each case.
